Experimental data: PubChem BioAssay (NCATS)
Results filed as inconclusive are left out. A call without a number means that no potency is given here. A number with no mark means an inactive call. The source made the active and inactive calls. Calls come from the whole dose curve; as a rule, active = well fitted curve in the direction sought with a large enough effect; inconclusive = small, poorly fitted or top-dose-only effect, or another doubt; inactive = no such curve, though single readings can be large; an effect the other way counts as inactive or inconclusive.

test: Counterscreen qHTS for small molecule stabilizers of the endoplasmic reticulum resident proteome: GLuc-NoTag assay (AID 1508627); settings: Gaussia luciferase NoTag secretion counterscreen, luminescence, thapsigargin 100 nM for final 4 h; series mostly up to 76.4 µM
Summary of the method: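 SH-SY5Y cells stably expressing constitutively secreted GLuc without SERCaMP tag, exposed to compound for 19 hr, then to 100 nM thapsigargin for 4 hr at 37C. Medium luciferase was read by coelenterazine luminescence without lysis.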
Potency is the fitted concentration of half-maximal effect.

| SMILES | Potency |
| --- | --- |
| C=C1C(=O)OC2C=C(C)CCC=C(C)CCC12 (stereo not drawn) | inactive |
| CC[C@H]1OC(=O)[C@H](C)[C@@H](O[C@H]2C[C@@](C)(OC)[C@@H](O)[C@H](C)O2)[C@H](C)[C@@H](O[C@@H]2O[C@H](C)C[C@H](N(C)C)[C@@H]2O)[C@](C)(O)C[C@@H](C)CN(C)[C@H](C)[C@@H](O)[C@]1(C)O | inactive |
| O=C1c2ccccc2-[n+]2ccc3c([nH]c4ccccc43)c21 | 2 µM (active) |
| O=c1ccn([C@@H]2O[C@H](CO)[C@H](O)[C@H]2O)c(=O)[nH]1 | inactive |

test: Cell Viability qHTS for small molecule stabilizers of the endoplasmic reticulum resident proteome (AID 1508629); settings: cell viability counter-screen, 100 nM thapsigargin for final 4 h;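 note: compound exposure about 46 h in total before the viability read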;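 for max response: human SH-SY5Y neuroblastoma cells carrying the GLuc-SERCaMP reporter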

| SMILES | max response [%] | Potency |
| --- | --- | --- |
| Cn1cc(C=C2C(=O)Nc3cccnc32)c2ccccc21 | 16.6 |  |
| O=C1c2ccccc2-[n+]2ccc3c([nH]c4ccccc43)c21 |  | 1 µM (active) |
| Nc1ncnc2c1ncn2[C@@H]1O[C@H](CO)C[C@@H]1O | 15.2 |  |

test: Primary qHTS for small molecule stabilizers of the endoplasmic reticulum resident proteome: Secreted ER Calcium Modulated Protein (SERCaMP) assay (AID 1508630); settings: SH-SY5Y GLuc-SERCaMP (Gaussia luciferase released on ER calcium loss) secretion, thapsigargin, luminescence; series mostly up to 38.4 µM
Summary of the method: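 GLuc-SERCaMP-expressing SH-SY5Y cells, pretreated 16 h with compound, are challenged with thapsigargin to empty ER calcium stores; after 4 h, coelenterazine is added directly to the medium and luminescence is imaged.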

| SMILES | Potency |
| --- | --- |
| CC[C@H]1OC(=O)[C@H](C)[C@@H](O[C@H]2C[C@@](C)(OC)[C@@H](O)[C@H](C)O2)[C@H](C)[C@@H](O[C@@H]2O[C@H](C)C[C@H](N(C)C)[C@@H]2O)[C@](C)(O)C[C@@H](C)CN(C)[C@H](C)[C@@H](O)[C@]1(C)O | inactive |
| CCC(CC)[C@H](NC(C)=O)[C@@H]1[C@H](O)[C@@H](C(=O)O)C[C@@H]1N=C(N)N | inactive |
| O=C1c2ccccc2-[n+]2ccc3c([nH]c4ccccc43)c21 | 10.6 µM (active) |
| O=c1ccn([C@@H]2O[C@H](CO)[C@H](O)[C@H]2O)c(=O)[nH]1 | 1.68 µM (active) |
| CC1(C)CCC[C@@]2(C)[C@@H]1CC[C@@]1(C)OC(=O)C[C@H]21 | inactive |
| Nc1ncnc2c1ncn2[C@@H]1O[C@H](CO)C[C@@H]1O | inactive |
